Screening data (PubChem BioAssay)
Most compounds without a hit are left out; they make up all but 7.9% or so of the library.
HCV inhibitor = qHTS Assay for Inhibitors of Hepatitis C Virus (HCV) | AID 651820, 2012 | actives 3.4% (n = 340,000) | Huh7.5.1 HCVcc-Cre infection, luciferase reporter, 44 h | Potency, µM (doses to about 41.8 µM), for the others: top-dose activity change, negative = inhibition, actives largely listed as inhibitors; active = well fitted inhibition curve with a large enough effect; inconclusive = small, poorly fitted or top-dose-only effect, or another doubt; inactive = no such curve, though single readings can be large or run the other way; also: potency is read from the fitted curve at half-maximal effect
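Antiviral activity was scored by luciferase reporter output from cells infected with HCVcc-Cre (~0.5 moi) in presence of compound, 44 h infection period, cells seeded 1,000/well 4 h prior.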
HCMV antiviral = qHTS Assay for inhibitors of the human cytomegalovirus (HCMV) | actives 4.5% (n = 410,000) | activity change, negative = inhibition, % at 57.5 µM | AID 1259415, 2018 | HFF cells, HCMV-luciferase reporter, 72 h; stronger effect = lower value; in the data active = activity change below about -60%; inconclusive = no clear call, values can overlap the other calls; inactive = above about -39%
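HFF cells seeded 16 h at 37C, treated with compounds, infected with luciferase-reporter HCMV at MOI 1 PFU/cell; luciferase read at 72 h post infection, normalized to buffer-only and Salinomycin controls.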
FMDV inh = High Throughput Screening for Foot and Mouth Disease Virus Antivirals; FMDV antiviral cell-based qHTS; Potency, µM (doses to about 57.9 µM), for the others: at the top dose activity change, negative = inhibition, actives largely listed as inhibitors; actives 1.2% (n = 410,000); calls by dose curve; tested in HEK293T cells; also: read-out not given here; potency is read from the fitted curve at half-maximal effect; nearly all actives have a fitted effect of over 45% in size
MARV entry inh = qHTS for inhibitors of binding or entry into cells for Marburg Virus; AID 540276, 2011; actives 1.8% (n = 300,000); Potency, µM (highest dose often 37.8 µM), without a hit: at the highest dose activity change, negative = inhibition, usual class: inhibitors; Marburg virus pseudotyped entry inhibition, cell reporter; calls by dose curve; tested in HEK293 cells; also: potency is read from the fitted curve at half-maximal effect
LASV entry inh = qHTS for Inhibitors of binding or entry into cells for Lassa Virus; actives 1.2% (n = 300,000); AID 540256, 2011; Potency, µM (doses to about 37.9 µM), for inactives: at the highest dose activity change, negative = inhibition, most hits filed as inhibitors; Lassa virus pseudotype entry inhibition, cell reporter; calls by dose curve; tested in HEK293 cells; also: potency is read from the fitted curve at half-maximal effect; nearly all actives have a fitted effect of over 50% in size
The depositor's hits bear a star; ? = inconclusive; . = no result shown; + = active, no number; [ ] = another dose, or the depositor's remark. % is scaled to controls: 0 for no effect and ±100 for the full control effect.

SMILES	HCV inhibitor	HCMV antiviral	FMDV inh	MARV entry inh	LASV entry inh
COc1cccc(N2CCN(c3nc(C)c(C)c(=O)[nH]3)CC2)c1	15%	3	-7%	-26%	-24%
O=C(CSCc1cc(=O)c2cc(F)ccc2[nH]1)Nc1ccccc1Cl	.	-3	-23%	.	-15%[46.1 µM]
Oc1cccc(Nc2nc(-c3ccccc3)nc3ccccc23)c1	3.5µM*	?	?	?	?
O=C(NCC(c1cccnc1)N1CCN(Cc2ccccc2)CC1)C(=O)Nc1cccc(F)c1 (stereo unspecified)	.	17	3%	.	?
COc1ccc(Cl)cc1NC(=O)CN1c2ccccc2S(=O)(=O)c2ccccc21	.	20	-31%	.	-14%[46.1 µM]
Clc1ccc(Cl)c2sc(N3CCOCC3)nc12	13µM*	8	35%	-2%[46.1 µM]	?
CCN(C(=O)C(=O)c1c[nH]c2ccccc12)c1ccccc1	-3%	27	2%	.	.
Cc1nonc1NC(=O)CSc1nc(C23CC4CC(CC(C4)C2)C3)nc2ccccc12	?	-69*	-22%	.	.
Cc1ccc(S(=O)(=O)c2nnn(CC(=O)Nc3ccccc3C)c2N)cc1C	.	14	-7%	-4%[46.1 µM]	-3%[46.1 µM]
COc1ccc(N(Cc2cccs2)C(=O)c2ccc(OC)c(Cl)c2)cc1	.	-91*	-5%	?	-23%[46.1 µM]
COc1ccc(OC)c(Nc2nc(NCCC(C)C)nc(N)c2[N+](=O)[O-])c1	?	?	?	?	-43%
CCCCOC(=O)c1ccc(NC(=O)c2cc(-c3cccs3)on2)cc1	.	10	17%	-1%[46.1 µM]	0%[46.1 µM]
CC(C)CON=C1C[C@@H](O)[C@@H](O)[C@@H]2[C@H]3C(=O)N(Cc4ccccc4)C(=O)[C@@H]3CC[C@@H]12	.	.	.	1%[14.2 µM]	.
CC(=O)c1cccc(NC(=O)CCCSc2nc(-c3ccco3)cc(C(F)(F)F)n2)c1	.	-21	3%	-9%[46.1 µM]	9%[46.1 µM]
Cc1cc(C)cc(COc2ccc3c(C)c(CC(=O)O)c(=O)oc3c2C)c1	15%	-16	-9%	13%[46.1 µM]	26%[46.1 µM]
COC(=O)[C@H](COC(C)(C)C)NC(=O)O[C@@H]1C(=O)c2ccc(OC)cc2O[C@H]1c1cccc(C(F)(F)F)c1	.	.	.	-1%[14.2 µM]	.
CN1CCN(C(=O)CCCN2C(=O)/C(=C/c3cccc(Br)c3)SC2=S)CC1	6.3µM*	-84*	-7%	10µM*	?
COC(=O)c1ccc(C(=O)OC)c(NC(=O)c2ccc(-c3ccccc3)s2)c1	.	39	-10%	21%[46.1 µM]	0%[46.1 µM]
CCOC(=O)c1ccc(NC(=O)CC2Nc3cc(C)c(C)cc3NC2=O)cc1 (stereo unspecified)	.	-15	0%	1%[46.1 µM]	-5%[46.1 µM]
Cc1cc(Cl)cc(C)c1OCCCCCn1ccnc1	?	-23	?	.	.
Cc1cccc(-n2c(-c3ccco3)nc3ccccc3c2=O)c1C	10%	-76*	-28%	?	5%[46.1 µM]
CCOC(=O)c1cccn1C1C(=O)N(Cc2ccc(Cl)nc2)c2ccc(Cl)cc21 (stereo unspecified)	.	-27	.	.	.
O=C(Cn1ncc(Cl)c(Cl)c1=O)c1ccc(Cl)cc1	2.8µM*	-98*	35µM*	2.9µM*	?
CC(C)C1Cc2c(sc3[nH]c(=S)n(Cc4ccccc4)c(=O)c23)CO1 (stereo unspecified)	19%	?	?	?	0.79µM*
Cc1ccc2cc(CCl)c(Cl)nc2c1	10µM*	5	?	?	2%
SMILES	HCV inhibitor	HCMV antiviral	FMDV inh	MARV entry inh	LASV entry inh
CN1CCN(C(=O)CCN2C(=O)/C(=C\c3ccc(F)cc3)SC2=S)CC1	?	42	?	1%	?
CC1(C)CC(=O)C=C(c2ccc(Oc3ccccc3)cc2)C1=O	.	-16	-23%	.	.
O=C1NC(c2ccccc2)=C(c2nc3ccccc3s2)C(c2ccc(F)cc2)N1 (stereo unspecified)	?	-27	22µM*	23µM*	?
Cc1ccc(/C=C2/NC(=O)N(Cc3ccccc3F)C2=O)o1	3%	-72*	-16%	-22%	-6%
O=C(NCCO)C(=O)Nc1cc2c3c(c1)CC(=O)N3CCC2	9%	+	-13%	.	.
CC(C)Cc1ccc(C(C)C(=O)Nc2cccnc2)cc1 (stereo unspecified)	3.2µM*	-78*	-26%	?	1%[46.1 µM]
Cc1cc2c(c(-c3ccc(Cl)cc3)c1)OC(CNC(=O)Cc1c(C)noc1C)C2 (stereo unspecified)	.	.	-13%	.	.
COc1ccccc1Nc1nc(NCC(C)C)nc(N)c1[N+](=O)[O-]	?	-85*	?	3%[46.1 µM]	-6%
CC(C)(Cc1c[nH]c2ccccc12)NCC(O)COc1ccccc1C#N (stereo unspecified)	.	.	-20%	.	.
CCOc1ccc(NC(=O)CSc2nnc(Cn3cnc([N+](=O)[O-])n3)n2CC)cc1	6%	-67*	-3%	?	10%
CCC(C#N)(CC)P(=S)(c1ccccc1)c1ccccc1	1%	-73*	-11%	3%	-4%
N#C/C(=N/O)c1nc(-c2ccccc2)cs1	.	.	.	15%	.
COc1ccc(C(=O)OC(C)C(=O)NC2CCCCC2C)cc1S(=O)(=O)N1CCOCC1 (stereo unspecified)	9%	-98*	-7%	-13%	12%
CN(Cc1ccccc1)C(=O)c1ccc(NC(=O)C2CCCN(C(=O)OC(C)(C)C)C2)cc1 (stereo unspecified)	6.3µM*	-39	?	.	.
Clc1ccc([C@@H](c2ccccc2Cl)C(Cl)Cl)cc1	.	.	.	-12%	.
COc1ccc(CN2CCC(C(=O)c3cccc(Cl)c3)CC2)cc1	-9%	-8	-14%	.	.
CCCc1c(NC(=O)Nc2ccc(F)cc2)cnn1-c1ccccc1	-19%	-67*	5%	.	.
CC(C)Cc1ccc(C(C)C(=O)Nc2ccc(O)cc2)cc1 (stereo unspecified)	-10%	-66*	0%	.	.
Cc1ccc2nc(C(F)(F)F)c(C#N)c(N)c2c1	25µM*	-107*	-26%	-20%	0%
O=C1CC(c2ccccc2)CC2=C1C=Nc1ccccc1N2 (stereo unspecified)	-27%	-77*	?	?	?
Cc1ccc(NC(=O)CSc2nc3c(c(=O)[nH]2)CCC3)cc1Cl	.	-18	-14%	?	-29%[46.1 µM]
O=C(OCCOc1cccc(Cl)c1)c1ccc(F)c(S(=O)(=O)N2CCOCC2)c1	?	5	-26%	.	.
O=[N+]([O-])c1cc([N+](=O)[O-])c(Oc2cc(F)ccc2F)cc1NN1CCCCC1	2%	-85*	-17%	.	.
Nc1c(C(=O)Nc2ccccc2)c2nc3ccccc3nc2n1CCCN1CCOCC1	22µM*	109	?	?	-10%
CC(=O)Nc1cccc(NC(=O)CC2(C)N=C(c3cccc(Br)c3)N(C)O2)c1 (stereo unspecified)	.	-13	.	.	.
NC(=O)c1ccsc1NC(=O)COC(=O)Cc1ccccc1	10%	-33	?	.	.
CC(NC(=O)CN(c1cccc(C(F)(F)F)c1)S(=O)(=O)c1ccc(Cl)c([N+](=O)[O-])c1)c1ccccc1 (stereo unspecified)	?	46	?	?	?
O=C(NCCCN1CCOCC1)/C(=C/c1ccc(-c2cccc([N+](=O)[O-])c2)o1)NC(=O)c1ccccc1	.	18	-26%	.	.
